Results on 39 compounds are retold here after PubChem BioAssay (EPA / NIEHS).

Records with an inconclusive call do not appear. Some structures have more than one record in an assay (separate samples or runs), and their calls can disagree. The source made the active and inactive calls. Rule for the calls: active = hit-call score of the fitted dose curve at least 0.9, where 1 is the maximum; inconclusive = response in the unintended direction; inactive = score below 0.9.

Read-out in the test: glucuronosyltransferase (UGT1A1), UGT1A1 (gene 54658)
As to the kind of experiment: CLD_UGT1A1_48hr: CellzDirect (CLD) Gene Expression Assay for glucuronosyltransferase (UGT1A1) at 48 hours (AID 2283709).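 Note: actives increase expression relative to DMSO so potency refers to induction.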 As for the experimental part:
CLD_48hr is a cell-based, multiplexed-readout assay that uses hepatocyte, a human liver primary cell, with measurements taken at 48 hours after chemical dosing in a 96-well plate.CLD_UGT1A1_48hr is one of 16 assay component(s) measured or calculated from the CLD_48hr assay. It is designed to make measurements of mRNA induction, a form of inducible reporter, as detected with chemiluminescence signals by Quantitative Nuclease Protection Assay (qNPA) technology.Data from the assay component CLD_UGT1A1_48hr was analyzed at the endpoint, CLD_UGT1A1_48hr, in the positive analysis fitting direction relative to DMSO as the negative control and baseline of activity. Using a type of inducible reporter, gain-of-signal activity can be used to understand changes in the reporter gene as they relate to the gene UGT1A1. Furthermore, this assay endpoint can be referred to as a primary readout. To generalize the intended target to other relatable targets, this assay endpoint is annotated to the transferase intended target family, where subfamily is glucuronosyltransferase.
Human hepatocyte cultures were treated daily for two consecutive days with fresh dosing solutions containing appropriate concentrations of the 320 ToxCast chemicals (chemical identities were blinded to CellzDirect and other ToxCast collaborators), vehicle control (0.2% DMSO), and positive control inducers as summarized in Table 1. Due to the large number of treatment groups and chemicals examined, the ToxCast chemicals were divided into two groups (spanning two independent cultures of hepatocytes from separate donor preparations (Hu778: ToxCast plates 1 and 2; Hu776: ToxCast plates 3 and 4). Each preparation of human hepatocyte cultures was treated with respective vehicle control, medium only control, set of six positive controls/reference chemicals for the five hepatic receptor pathways, and a subset of eight of the ToxCast chemicals (indoxacarb, pyrithiobac-sodium, norflurazon, cyhalofop-butyl, methomyl, thiram, acetochlor, and propiconazole). These replicate data, coupled with internal replicates designed within the blinded ToxCast chemical library, provided additional data to evaluate interindividual differences between hepatocyte preparations and their potential impact on chemical profiles.Cell morphology and integrity were evaluated using phase-contrast microscopy as an indicator of hepatocyte cell health (Tyson & Green, 1987). Cultures for each treatment group (i.e., media, vehicle [0.2% DMSO], positive control inducers [multiple concentrations], and the ToxCast chemicals [multiple concentrations]) were observed and cell morphology was assessed relative to vehicle control cultures at each harvest time point (0, 6, 24, or 48 h). […] Images were evaluated at the conclusion of the study to assess changes in cell integrity and account for the effects of chemical exposure on uncharacteristic changes in concentration-dependent gene expression profiles. The results from these determinations of apparent cytotoxicity were annotated (yes/no) alongside the corresponding qNPA data for reference.At the conclusion of each treatment period, hepatocyte cultures (96-well) were washed with 1 volume of HBSS, lysed by addition of 25 ul ArrayPlate lysis buffer (HTG, Tucson, AZ), and 70 ul/well of Denaturation Oil, denatured by incubation at 95C for 10 min, and frozen at approximately -70C until analysis by nuclease protection assay (qNPA) (Roberts et al., 2007). For qNPA analysis, cell lysates were thawed at 50C for approximately 30 min, qNPA probes were added, and samples were incubated at 95C for 10 min to begin the detection process by denaturing the target RNA, dissociating the duplexes and secondary structure hybridization. At the conclusion of the hybridization period, S1 nuclease reagent was added to each sample to digest all nonprotected nucleotides at 50C for 60-90 min. […]
Take `CCOc1cc(Oc2ccc(C(F)(F)F)cc2Cl)ccc1[N+](=O)[O-]`: the AC50 was 5.41 µM (active).

`N#Cc1cc(Br)c(O)c(Br)c1`: the compound was called inactive.

`CS/C(C)=N/OC(=O)N(C)SN(C)C(=O)O/N=C(\C)SC`: the outcome was inactive.

For the compound `COc1cnc(OC)n2nc(NS(=O)(=O)c3c(OCC(F)F)cccc3C(F)(F)F)nc12`, the result was inactive.

As for `COc1nc(C)nc(NC(=O)NS(=O)(=O)c2ccccc2CCC(F)(F)F)n1`, the compound was classed as inactive.

As to `COC(=O)C(C)Oc1ccc(Oc2ccc(Cl)cc2Cl)cc1` (stereo not given), the compound was called inactive and the AC50 was 20 µM (active).

For the compound `Oc1ccccc1-c1ccccc1`, the compound was classed as inactive.

Consider `CCCN(CCC)c1c([N+](=O)[O-])cc(S(N)(=O)=O)cc1[N+](=O)[O-]`, for which the compound was called inactive.

As to `CCNc1nc(Cl)nc(NCC)n1`, the outcome was inactive.

As to `COP(=S)(OC)Oc1nc(Cl)c(Cl)cc1Cl`, the call was inactive.

As for `Cc1c(F)c(F)c(COC(=O)C2C(/C=C(\Cl)C(F)(F)F)C2(C)C)c(F)c1F` (stereo not given), the compound was called inactive.

Take `COC(=O)C=C(C)OP(=O)(OC)OC`: the result was inactive.

On to `N#Cc1nn(-c2c(Cl)cc(C(F)(F)F)cc2Cl)c(N)c1S(=O)C(F)(F)F` (stereo not given), for which the result was inactive.

With `CO/C=C(/C(=O)OC)c1ccccc1Oc1cc(Oc2ccccc2C#N)ncn1`, the compound was called inactive.

Take `Cc1cc(Cl)ccc1OCC(=O)O`: the call was inactive.

On to `COC(=O)c1ccccc1C(=O)OC`, for which the outcome was inactive.

Turning to `CNC(=O)ON=CC(C)(C)SC`, the compound was classed as inactive.

`CCON=C(CC)C1=C(O)CC(c2c(C)cc(C)cc2C)CC1=O` (stereo not given): the compound was called inactive.

Regarding `CCOP(=S)(OCC)SCn1c(=O)oc2cc(Cl)ccc21`, the result was inactive.

Consider `COc1nc(C)nc(NC(=O)NS(=O)(=O)c2ccccc2Cl)n1`, for which the call was inactive.

On to `CCOC(=O)CC(SP(=S)(OC)OC)C(=O)OCC` (stereo not given), for which the compound was called inactive.

Turning to `COP(N)(=O)SC` (stereo not given), the compound was called inactive.

For `N#CC(CCc1ccc(Cl)cc1)(Cn1cncn1)c1ccccc1` (stereo not given), the outcome was inactive.

Regarding `CCCCNC(=O)n1c(NC(=O)OC)nc2ccccc21`, the call was inactive.

For `Fc1ccc(Oc2ccnc3cc(Cl)cc(Cl)c23)cc1`, the call was inactive.

For `CNC(=S)S`, the call was inactive.

As for `O=C(O)c1nc(Cl)ccc1Cl`, the call was inactive.

As to `CCCCC(CC)COC(=O)c1ccccc1C(=O)OCC(CC)CCCC` (stereo not given), the compound was called inactive.

As for `CON(C)C(=O)Nc1ccc(Cl)c(Cl)c1`, the result was inactive.

Turning to `CC1COC(Cn2cncn2)(c2ccc(Oc3ccc(Cl)cc3)cc2Cl)O1` (stereo not given), the result was inactive.

In the case of `COc1ccc(C(c2ccc(OC)cc2)C(Cl)(Cl)Cl)cc1`, the AC50 was 8.36 µM (active).

For the compound `C=CCC1=C(C)C(OC(=O)C2C(C=C(C)C)C2(C)C)CC1=O` (stereo not given), the AC50 was 11.1 µM (active).

For `CC(C)Oc1cc(-n2nc(C(C)(C)C)oc2=O)c(Cl)cc1Cl`, the result was inactive.

As for `C=CC1(C)OC(=O)N(c2cc(Cl)cc(Cl)c2)C1=O` (stereo not given), the compound was classed as inactive.

On to `C=CCC1=C(C)[C@@H](OC(=O)[C@@H]2[C@@H](C=C(C)C)C2(C)C)CC1=O`, for which the AC50 is 7.38 µM (active).

For `COc1nc(NC(C)C)nc(NC(C)C)n1`, the outcome was inactive.

As for `O=C(O)COc1nc(Cl)c(Cl)cc1Cl`, the compound was classed as inactive.

As to `CCNc1nc(Cl)nc(NC(C)C)n1`, the AC50 is 9.63 µM (active).

For the compound `CC(C)(C)c1ccc(CSc2cnn(C(C)(C)C)c(=O)c2Cl)cc1`, the result was inactive.

By AC50 is commonly meant the midpoint of the concentration-response curve, whichever way the signal moves.
